Experimental findings from PubChem BioAssay (NCATS) are described below.

Each structure is given as a SMILES string. Where “and” joins values, the source holds several entries; their conditions need not be identical. Identical values can stand only once. Results filed as inconclusive are left out. Values without a mark were called inactive. Calls of active or inactive are those of the source. Calls come from the whole dose curve; as a rule, active = well fitted curve in the direction sought with a large enough effect; inconclusive = small, poorly fitted or top-dose-only effect, or another doubt; inactive = no such curve, though single readings can be large; an effect the other way counts as inactive or inconclusive.
Potency is the fitted concentration of half-maximal effect.

One assay in a line: Viability qHTS for spleen associated tyrosine kinase inhibitor (SYKi) drug resistant MV4-11 cells (AID 1963824). Note: nearly all actives have a fitted effect of over 35% in size. The conditions noted are these: SYKi-resistant MV4-11 viability, CellTiter-Glo, 72 h; series mostly up to 45 µM. The essentials:
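SYK-inhibitor-resistant MV4-11 AML cells were seeded at 500 per well onto compound and cultured 72 hours (37 °C, 5% CO2). CellTiter-Glo was then added, and after 10 min at room temperature, luminescence gave viability.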
On the technique in general: qHTS replaces the single test concentration by a dilution series.
Regarding `CC1(C)C(N(O)C(=O)Nc2ccc(Cl)cc2)N(c2ccc(Cl)cc2)C(=O)N1CC(=O)N/N=C/C=C/c1ccc([N+](=O)[O-])o1` (stereo not given), the Potency is 2.63 µM (active).

Take `CC(C)n1cc(-c2ccc3c(c2)N(C)CC3)c2c(NS(=O)(=O)c3ccn(C)n3)ccnc21`: the Potency is 18.6 µM (active).

Regarding `C=CC(=O)Nc1cccc(Oc2nc(Nc3ccc(N4CCN(C)CC4)c(F)c3)nc3[nH]ccc23)c1`, the Potency is 0.525 µM (active).

Turning to `CC(=O)NC(CS)C(=O)O` (stereo not given), the Potency result is “inactive”.

Regarding `CC(C)C(=O)OCc1cccc(OC(=O)[C@@H]2N3C(=O)[C@@H](NC(=O)Cc4ccccc4)[C@H]3SC2(C)C)c1`, the Potency was 7.5 µM (active).

As for `CCOC(=O)NNc1ccc(N(CC)CC(C)O)nn1` (stereo not given), the Potency entry was “inactive”.

For `Cc1cc(C)nc(NS(=O)(=O)c2ccc(N)cc2)n1`, the Potency result was “inactive”.

On to `COc1cc2c(cc1OC)[C@@H]1CC(=O)[C@@H](CC(C)C)CN1CC2`, for which the Potency entry is “inactive”.

For `Cc1cc(/C=c2/sc3nc4ccccc4n3c2=O)c(C)n1-c1ccccc1`, the Potency was 10.5 µM (active).

As to `CCCC(=O)O[C@]1(C(=O)CC)CC[C@H]2[C@@H]3CCC4=CC(=O)CC[C@]4(C)[C@H]3[C@@H](O)C[C@@]21C`, the Potency result is “inactive”.

Consider `CCOc1ccc2ccccc2c1C(=O)N[C@@H]1C(=O)N2[C@@H]1SC(C)(C)[C@@H]2C(=O)O`, for which the Potency entry was “inactive”.

As to `O=C(NCC(=O)N1CCCC1)Nc1ccc2cnccc2c1`, the Potency was 8.2 µM (active).

On to `CCCCC1(COC(=O)CCC(=O)O)C(=O)N(c2ccccc2)N(c2ccccc2)C1=O`, for which the Potency result is “inactive”.

In the case of `Nc1ncnc2c1ncn2[C@@H]1O[C@H](CO)[C@@H](O)[C@H]1O`, the Potency entry was “inactive”.

`C[C@@H](Nc1cc(F)cc(F)c1)c1cc(C(=O)N(C)C)cc2c(=O)cc(N3CCOCC3)oc12`: the Potency was 2.31 µM (active) and 6.61 µM (active).

As to `Cc1cc2nc3ccc(=[N+](C)C)cc-3sc2cc1N`, the Potency was 1.68 µM (active).

For the molecule `CC(=O)OCC1=C(C(=O)O)N2C(=O)[C@@H](NC(=O)CSc3ccncc3)[C@H]2SC1`, the Potency entry was “inactive”.

As to `Nc1ncnc2nc[nH]c12`, the Potency result was “inactive”.

As for `C/C(=C(\CCO)SS/C(CCO)=C(\C)N(C=O)Cc1cnc(C)nc1N)N(C=O)Cc1cnc(C)nc1N`, the Potency entry was “inactive”.

Consider `CCCCOc1nc(N)c2c(n1)N(Cc1cccc(CN3CCCC3)c1)CC(=O)N2`, for which the Potency was 23.5 µM (active).

Turning to `CCC(C(=O)OCCN(CC)CC)c1ccccc1` (stereo not given), the Potency result was “inactive”.

Regarding `CCOCc1nc2c(N)nc3ccccc3c2n1CC(C)(C)O`, the Potency was 18.6 µM (active).

On to `C=CC(=O)Nc1cc(N2CCN(CC)CC2)ccc1Nc1cc(N(C)C(=O)Nc2c(Cl)c(OC)cc(OC)c2Cl)ncn1`, for which the Potency was 7.42 µM (active).

For `Cc1[nH]cnc1CN1CCN(C(=O)N[C@@H](CC(C)C)C(=O)O)[C@@H](Cc2ccccc2)C1=O`, the Potency entry is “inactive”.

As to `CNC(=O)CCc1cc(-c2ccc(-c3ccc(C(F)(F)F)cc3)cc2)n(-c2ccc(N3CCNCC3)cc2)n1`, the Potency is 2.09 µM (active).

Regarding `CCOC(=O)[C@@](C)(N)Cc1ccc(O)c(O)c1`, the Potency entry is “inactive”.

Consider `C#C[C@]1(O)CC[C@H]2[C@@H]3CCc4cc(OC)ccc4[C@H]3CC[C@@]21C`, for which the Potency is 13.3 µM (active).

On to `C[C@@H](N)C(=O)O`, for which the Potency entry is “inactive”.

In the case of `COCCN1CCN(Cc2ccc(-c3n[nH]c4c3C(=O)c3c(NC(=O)NN5CCOCC5)cccc3-4)cc2)CC1`, the Potency was 0.0209 µM (active).

As to `CCN1CCN(Cc2ccc(NC(=O)c3ccc(C)c(/C=C/c4cnc5[nH]ccc5c4OC)c3)cc2C(F)(F)F)CC1`, the Potency is 20.6 nM (active) and 83.3 nM (active).

Take `C[C@]12CCC(=O)C=C1CC[C@H]1[C@@H]3CC[C@](O)(C(=O)CO)[C@@]3(C)C[C@H](O)[C@@]12F`: the Potency entry is “inactive”.

Turning to `CN[C@@H](C)C(=O)N[C@H](C(=O)N1CCC[C@H]1C(=O)Nc1sc(-c2ncco2)nc1-c1ccccc1)C1CCCCC1`, the Potency is 0.59 µM (active).

As to `Cc1c(CN2CCC(Nc3ncnc4sc(CC(F)(F)F)cc34)CC2)ccc2c1cc(C#N)n2Cc1cn[nH]c1`, the Potency is 0.468 µM (active).

For `NCC(=O)Nc1cncc(-c2nn3c(=O)cc(N4CCNCC4)nc3s2)c1`, the Potency entry was “inactive”.

As to `CC(C)(C)NC(=O)c1cncn1C1CCN(c2ccc(-c3nnc(C(F)(F)F)o3)cn2)CC1`, the Potency was 2.95 µM (active).

With `COc1cc([C@H]2Oc3cc([C@H]4Oc5cc(O)cc(O)c5C(=O)[C@@H]4O)ccc3O[C@@H]2CO)ccc1O`, the Potency is 18.6 µM (active).

As to `Cc1cccn2c(=O)c(-c3nnn[nH]3)cnc12`, the Potency entry is “inactive”.

As to `CCCCNc1ccc(C(=O)OCCN(C)C)cc1`, the Potency entry is “inactive”.

With `C[N+](C)(C)CC[N+]1(C)Cc2c(Cl)c(Cl)c(Cl)c(Cl)c2C1`, the Potency entry was “inactive”.

As for `CCOc1c(N2CCOCC2)cnn(C)c1=O`, the Potency entry was “inactive”.

The nature of another assay: Cellular viability qHTS for adrenocortical cancer (ACC) cell line SW-13 (AID 1963989).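 For activity (max response): cells grown in serum-free medium with ITS supplement; % is set by controls: 0 for no effect and ±100 for the full control effect.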 Note: nearly all actives have a fitted effect of over 65% in size. As to conditions: SW-13 ACC cells viability, CellTiter-Glo, 48 h; activity (max response): active compounds read low. Put shortly:
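Here, serum-free SW-13 cultures were dosed up to 46 uM. Following 48 h, ATP-dependent luminescence (CellTiter-Glo) reported viable cells, and logistic modeling produced IC50 values.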
As to `CC1(C)C(N(O)C(=O)Nc2ccc(Cl)cc2)N(c2ccc(Cl)cc2)C(=O)N1CC(=O)N/N=C/C=C/c1ccc([N+](=O)[O-])o1` (stereo not given), the Potency was 25.1 µM (active).

Turning to `CC(C)n1cc(-c2ccc3c(c2)N(C)CC3)c2c(NS(=O)(=O)c3ccn(C)n3)ccnc21`, the activity (max response) is 9.47%.

Take `C=CC(=O)Nc1cccc(Oc2nc(Nc3ccc(N4CCN(C)CC4)c(F)c3)nc3[nH]ccc23)c1`: the Potency was 2.82 µM (active).

Consider `CC(=O)NC(CS)C(=O)O` (stereo not given), for which the activity (max response) was -2.17%.

On to `CC(C)C(=O)OCc1cccc(OC(=O)[C@@H]2N3C(=O)[C@@H](NC(=O)Cc4ccccc4)[C@H]3SC2(C)C)c1`, for which the activity (max response) is 14.5%.

On to `CCOC(=O)NNc1ccc(N(CC)CC(C)O)nn1` (stereo not given), for which the activity (max response) is -8.2%.

With `Cc1cc(C)nc(NS(=O)(=O)c2ccc(N)cc2)n1`, the activity (max response) is 6.1%.

In the case of `COc1cc2c(cc1OC)[C@@H]1CC(=O)[C@@H](CC(C)C)CN1CC2`, the activity (max response) was -4.64%.

With `Cc1cc(/C=c2/sc3nc4ccccc4n3c2=O)c(C)n1-c1ccccc1`, the activity (max response) was -15.5%.

`CCCC(=O)O[C@]1(C(=O)CC)CC[C@H]2[C@@H]3CCC4=CC(=O)CC[C@]4(C)[C@H]3[C@@H](O)C[C@@]21C`: the activity (max response) was 0.342%.

Turning to `CCOc1ccc2ccccc2c1C(=O)N[C@@H]1C(=O)N2[C@@H]1SC(C)(C)[C@@H]2C(=O)O`, the activity (max response) is 2.64%.

As to `O=C(NCC(=O)N1CCCC1)Nc1ccc2cnccc2c1`, the activity (max response) is -10.6%.

Consider `CCCCC1(COC(=O)CCC(=O)O)C(=O)N(c2ccccc2)N(c2ccccc2)C1=O`, for which the activity (max response) was 6.69%.

For the molecule `Nc1ncnc2c1ncn2[C@@H]1O[C@H](CO)[C@@H](O)[C@H]1O`, the activity (max response) was -13.6%.

`C[C@@H](Nc1cc(F)cc(F)c1)c1cc(C(=O)N(C)C)cc2c(=O)cc(N3CCOCC3)oc12`: the activity (max response) was -10.8%.

`Cc1cc2nc3ccc(=[N+](C)C)cc-3sc2cc1N`: the Potency was 4.61 µM (active).

As to `CC(=O)OCC1=C(C(=O)O)N2C(=O)[C@@H](NC(=O)CSc3ccncc3)[C@H]2SC1`, the activity (max response) was 10.5%.

For `Nc1ncnc2nc[nH]c12`, the activity (max response) is 2.49%.

On to `C/C(=C(\CCO)SS/C(CCO)=C(\C)N(C=O)Cc1cnc(C)nc1N)N(C=O)Cc1cnc(C)nc1N`, for which the activity (max response) is 7.36%.

As for `CCCCOc1nc(N)c2c(n1)N(Cc1cccc(CN3CCCC3)c1)CC(=O)N2`, the activity (max response) was -4.22%.

Turning to `CCC(C(=O)OCCN(CC)CC)c1ccccc1` (stereo not given), the activity (max response) is 4.88%.

Turning to `CCOCc1nc2c(N)nc3ccccc3c2n1CC(C)(C)O`, the activity (max response) is -23.1%.

Consider `C=CC(=O)Nc1cc(N2CCN(CC)CC2)ccc1Nc1cc(N(C)C(=O)Nc2c(Cl)c(OC)cc(OC)c2Cl)ncn1`, for which the activity (max response) is -15%.

As for `Cc1[nH]cnc1CN1CCN(C(=O)N[C@@H](CC(C)C)C(=O)O)[C@@H](Cc2ccccc2)C1=O`, the activity (max response) is 6.54%.

As for `CNC(=O)CCc1cc(-c2ccc(-c3ccc(C(F)(F)F)cc3)cc2)n(-c2ccc(N3CCNCC3)cc2)n1`, the Potency is 3.98 µM (active).

Take `CCOC(=O)[C@@](C)(N)Cc1ccc(O)c(O)c1`: the activity (max response) was -4.97%.

For the molecule `C#C[C@]1(O)CC[C@H]2[C@@H]3CCc4cc(OC)ccc4[C@H]3CC[C@@]21C`, the activity (max response) was 5.57% and 4.24%.

For the molecule `C[C@@H](N)C(=O)O`, the activity (max response) is 1.67%.

Regarding `COCCN1CCN(Cc2ccc(-c3n[nH]c4c3C(=O)c3c(NC(=O)NN5CCOCC5)cccc3-4)cc2)CC1`, the Potency was 0.316 µM (active).

In the case of `CCN1CCN(Cc2ccc(NC(=O)c3ccc(C)c(/C=C/c4cnc5[nH]ccc5c4OC)c3)cc2C(F)(F)F)CC1`, the Potency is 3.16 µM (active).

In the case of `C[C@]12CCC(=O)C=C1CC[C@H]1[C@@H]3CC[C@](O)(C(=O)CO)[C@@]3(C)C[C@H](O)[C@@]12F`, the activity (max response) is 6.22%.

With `CN[C@@H](C)C(=O)N[C@H](C(=O)N1CCC[C@H]1C(=O)Nc1sc(-c2ncco2)nc1-c1ccccc1)C1CCCCC1`, the activity (max response) was -5.71%.

For the molecule `Cc1c(CN2CCC(Nc3ncnc4sc(CC(F)(F)F)cc34)CC2)ccc2c1cc(C#N)n2Cc1cn[nH]c1`, the Potency is 4.47 µM (active).

For the molecule `NCC(=O)Nc1cncc(-c2nn3c(=O)cc(N4CCNCC4)nc3s2)c1`, the activity (max response) was -17.3%.

Regarding `CC(C)(C)NC(=O)c1cncn1C1CCN(c2ccc(-c3nnc(C(F)(F)F)o3)cn2)CC1`, the activity (max response) was -14%.

On to `COc1cc([C@H]2Oc3cc([C@H]4Oc5cc(O)cc(O)c5C(=O)[C@@H]4O)ccc3O[C@@H]2CO)ccc1O`, for which the activity (max response) was 11.7% and -16.7%.

Turning to `Cc1cccn2c(=O)c(-c3nnn[nH]3)cnc12`, the activity (max response) was -1.53%.

In the case of `CCCCNc1ccc(C(=O)OCCN(C)C)cc1`, the activity (max response) was 4.21%.

On to `C[N+](C)(C)CC[N+]1(C)Cc2c(Cl)c(Cl)c(Cl)c(Cl)c2C1`, for which the activity (max response) is 6.09%.

For the molecule `CCOc1c(N2CCOCC2)cnn(C)c1=O`, the activity (max response) is 6.29%.
